# Experimental data reported in PubChem BioAssay (NCI).
# This is part of a sample that, as a whole, favours compounds with a hit. Of some 83,000 tested, about 20% had one in any assay.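 How to read the values: 0–100, growth inhibition (40 = 60% inhibited); 0, no net growth; -100 to 0, cell death (-40 = 40% of starting cells died; -100 = all dead).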 Active and inactive are the calls of the source. Rule for the calls: active = growth percent below 10; inactive = the rest.
# System: HL-60(TB) leukemia
# Assay: NCI-60 one-dose screen, 48 h (100 = growth as untreated, 0 = no growth, -100 = all killed)
# Settings: 10 µM unless noted
row,Compound,growth
1,COc1ccc(N=Nc2c(N)nn3c(-c4cc5ccccc5oc4=O)ccnc23)cc1,73.9% (inactive)
2,Cc1ncsc1-c1ccc(CNC(=O)[C@@H]2C[C@@H](O)CN2C(=O)[C@@H](NC(=O)C2(F)CC2)C(C)(C)C)c(OCCOCCOCCOCCOc2nc(Nc3cc(S(C)(=O)=O)ccc3N[C@@H](c3cccc4c3OC(F)(F)O4)c3ncccc3Cl)nc(N3CCNCC3)n2)c1,72% (inactive)
3,COc1ccc(-c2nc3cc(C)ccc3n2CC(=O)N=Nc2c(O)[nH]c3ccc(OC)cc23)cc1,-62.1% (active)
4,Nc1nnc(-c2c[nH]c3ccc(F)cc23)c(-c2c[nH]c3ncccc23)n1,63.3% (inactive)
5,O=C(O)c1ccc(-c2ccc(/C=N/NC(=O)c3[nH]c4ccc(Br)cc4c3-c3ccccc3)o2)cc1,-18.5% (active)
6,CC(=O)c1c(N)c(C#N)cn1-c1ccc(Cl)cc1Cl,102% (inactive)
7,Cc1cccc(NC(=O)CN2CCN(c3ncnc4c3cnn4-c3ccccc3)CC2)c1,88.3% (inactive)
8,COc1ccc(-c2ccc(SCC(=O)Nc3ccc(C#N)cc3)nn2)cc1,95.8% (inactive)
9,CC(C)C1=C[C@@]23CC[C@@H]4[C@](C)(CCC[C@]4(C)C(=O)NCc4ccccc4)[C@H]2C[C@@H]1[C@H]1C(=O)OC(=O)[C@H]13,3.62% (active)
10,COc1ccc2[nH]c(=O)c(CSc3nccc(-c4ccc(Cl)cc4)n3)cc2c1,29.3% (inactive)
11,COc1ccc(NCc2cn(-c3ccc(C(=O)O)cc3)nc2-c2ccc(F)cc2)cc1C(F)(F)F,49.9% (inactive)
12,Cc1ccc(S(=O)(=O)Nc2ccc(-c3ccc4c(c3)NC(=O)/C4=C\c3ccc[nH]3)cc2)cc1,39.3% (inactive)
13,COc1ccc(CN2[C@@H](C(=O)NCc3ccc(C(=O)NO)cc3)Cc3c([nH]c4ccccc34)[C@@H]2C2CC2)cc1,-8.06% (active)
14,CN(C)CCCc1ccc(Nc2cnn(C)c(=O)c2Cl)cc1,81% (inactive)
15,COc1cc(CNC(=O)C[C@H](C)CCC=C(C)C)ccc1OCc1cn(-c2ccc(Br)cc2)nn1,88.4% (inactive)
16,O=C(O)CC1S/C(=N/N=C/c2nc3ccccc3s2)NC1=O (stereo not given),98.4% (inactive)
17,Cc1cc(C)cc(C(=O)Nc2cccc(-c3cn(-c4ccc(S(N)(=O)=O)cc4)nn3)c2)c1,75.8% (inactive)
18,COc1cc(NC(=O)c2cccc(C3CCc4c(cc(OC)c(OC)c4OC)O3)c2)cc(OC)c1OC (stereo not given),4.25% (active)
19,Cc1cc(=O)oc2cc(OCCCOc3ccc(/C=C/C(=O)Nc4ccccc4N)cc3)ccc12,1.53% (active)
20,O=C1Nc2cc(Cl)ccc2/C1=C/c1ccc(OCc2ccc(Br)cc2F)cc1,81.5% (inactive)

row,Compound,growth
1,COc1cc2c(c(OC)c1OC)C(=O)CC(c1cccc(NC(=O)c3cc(NC(=O)[C@H](C)N)ccc3Cl)c1)O2 (stereo not given in full),2.28% (active)
2,COc1ccc(C(=O)/C=C/c2cc(C(F)(F)F)cc(C(F)(F)F)c2)cc1S(N)(=O)=O,2.43% (active)
3,Cc1cc(=O)oc2cc(OCCCCOc3ccc(/C=C/C(=O)Nc4ccc(F)c(Cl)c4)cc3)ccc12,97.6% (inactive)
4,COc1ccc(CCC2NCCc3c(Br)c4c(c(OC)c32)OCO4)cc1 (stereo not given),-11.6% (active)
5,COc1ccc(CN2[C@H](C(=O)NCCCCCCC(=O)NO)Cc3c([nH]c4ccccc34)[C@H]2C2CC2)cc1,3.44% (active)
6,CC(C)(C)c1ccc(NCc2cn(-c3ccc(C(=O)O)cc3)nc2-c2ccc(C#N)cc2)cc1,3.14% (active)
7,Nc1nn2c(-c3cc4ccccc4oc3=O)ccnc2c1N=Nc1ccccc1,108% (inactive)
8,Nc1nn2c(-c3cc4cc(Br)ccc4oc3=O)ccnc2c1N=Nc1ccc(Br)cc1,98.5% (inactive)
9,C=C1CC[C@@H]2[C@]3(C)COC(c4cn[nH]c4-c4cccc(Cl)c4)O[C@@H]3CC[C@@]2(C)[C@@H]1C/C=C1/C(=O)OCC1O (stereo not given in full),-15.1% (active)
10,CCCCSc1nc(Nc2ccc(/C(C)=N/NC(N)=S)cc2)c(C#N)c(-c2ccc(F)cc2)n1,90.7% (inactive)
11,O=C(O)Cn1c(O)c(/C=C2/C=c3cc4c(cc3=NC2=O)OCCO4)sc1=S,100% (inactive)
12,CCN1CCN(Cc2ccc(NC(=O)c3cccc(-n4cc(-c5ccc(NC(C)=O)nc5)nn4)c3)cc2C(F)(F)F)CC1,65.4% (inactive)
13,Cc1ccc(F)cc1N/C=c1\s/c(=C(\C#N)C(=O)Nc2ccccc2)n(-c2ccccc2)c1=O,111% (inactive)
14,CN1CCN(c2ccc(C(=O)/C=C/c3cc(Br)ccc3F)cc2)CC1,-22.1% (active)
15,Cc1ccc(/C=C/C(=O)c2ccc(NC(=O)CSc3nnc(-c4c[nH]c5ccccc45)n3-c3ccccc3)cc2)cc1,75.5% (inactive)
16,COc1c(F)ccc(C(=O)Nc2ccc3nc(NC(=O)C4CCCN(S(=O)(=O)c5ccc(Br)c(F)c5)C4)sc3c2)c1F (stereo not given),88.8% (inactive)
17,Cn1cc(-c2cc(N)n3nc(-c4c[nH]c5ccccc45)cc3n2)c2cc(Br)cnc21,-66.7% (active)
18,COc1ccc(N2N=C(c3ccc4c(c3)OCCO4)CC2c2cccc(NC(=O)CCCNS(=O)(=O)c3ccc(F)cc3)c2)cc1 (stereo not given),80.5% (inactive)
19,CCCn1c(NC(=O)c2cccc(C(N)=O)c2)nc2cc(CN3CCCCC3)ccc21,91.4% (inactive)
20,CN(C)c1ccnc(NCCCSC(c2ccccc2)(c2ccccc2)c2ccccc2)c1,-59% (active)
